PubChem BioAssay (NCI)
This is part of a sample that, as a whole, favours compounds with a hit. Of some 83,000 tested, about 20% had one in any assay.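 A percent growth of 40 corresponds to 60% growth inhibition; 0 means no net growth; -100 means all cells died. Active threshold: below 10.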 Calls of active or inactive are those of the source.

Tests used:
Experiment in all cases: NCI-60 one-dose screen, 48 h (100 = growth as untreated, 0 = no growth, -100 = all killed)
Details in all cases: 10 µM unless noted
[1] = tested on: HCT-15 colon
[2] = tested on: HT29 colon
[3] = tested on: SNB-75 CNS
[4] = tested on: U251 CNS
[5] = tested on: PC-3 prostate
[6] = tested on: SK-MEL-5 melanoma
[7] = tested on: UACC-62 melanoma
[8] = tested on: LOX IMVI melanoma
[9] = tested on: SK-MEL-28 melanoma

Measured: growth

O=C(Cc1ccc(/C=C/C(=O)c2ncc[nH]2)cc1)Nc1cc(F)c(F)c(F)c1
inactive: [1] 11.9% | [2] 18.1% | [3] 44.8% | [5] 48.2% | [6] 97.7% | [7] 74.5% | [9] 103%
active: [4] 8.91% | [8] -3.1%

O=C(Nc1cccnc1Nc1ccccc1)c1cn(Cc2cccc(Oc3ccccc3)c2)nn1
inactive: [1] 30.5% | [2] 38.2% | [3] 47.6% | [4] 54.4% | [5] 49.3% | [6] 26.6% | [8] 37% | [9] 55.1%

Cc1ccc2c(/C=C/C(=O)c3cc(CN4CCOCC4)c(O)c4nc(C)ccc34)cc(CN3CCOCC3)c(O)c2n1
active: [1] 0.566% | [2] -6.31% | [4] -24% | [6] 4.68% | [7] -0.641% | [8] -66.8% | [9] -19.9%
inactive: [3] 23.3% | [5] 19.9%

CC[C@H](Nc1nc(N)nc(C)c1C#N)c1nc2cccc(CN(C)c3ncc(C(=O)NO)cn3)c2c(=O)n1-c1ccccc1
inactive: [1] 42.8% | [3] 29.1% | [5] 14.6%
active: [2] -18.4% | [4] -69.6% | [6] -92.2% | [7] -80% | [8] -86.6% | [9] 6.03%

CN(C)c1ccc(C(=S)c2ccc(N(C)C)cc2)cc1
inactive: [1] 43% | [2] 30.9% | [3] 78.1% | [4] 62.4% | [5] 71.2% | [6] 30.5% | [7] 52.2% | [8] 69% | [9] 84.4%

C=CN(C(=O)N1CCN(c2cc3c(cc2F)c(=O)c(C(=O)O)cn3C2CC2)CC1)c1nc(-c2ccccc2)cs1
inactive: [1] 102% | [2] 93.1% | [3] 109% | [4] 101% | [5] 91.1% | [6] 95.7% | [7] 86% | [8] 77.5% | [9] 101%

O=C1Nc2ccccc2/C1=N/N1C(=O)CN(CCCl)C1=O
inactive: [1] 105% | [2] 99.1% | [3] 86.8% | [4] 102% | [5] 99% | [6] 97.5% | [7] 90.5% | [8] 100% | [9] 111%

COc1cc(/C=C/C(=O)c2cc(OC)c(OC)c(OC)c2)ccc1Oc1nc2c(c(=O)n(C)c(=O)n2C)n1C
inactive: [3] 31% | [6] 28.9%
active: [1] 0.728% | [2] -51.1% | [4] -81.9% | [5] 7.57% | [7] -74.1% | [8] -81.1% | [9] -45.3%

COCCn1cc(-c2nc(-c3cc4cccnc4n3C)cs2)c2ccccc21
active: [6] 2.5%
inactive: [1] 21.5% | [2] 12.9% | [3] 61.3% | [4] 33.3% | [5] 27.5% | [7] 46.2% | [8] 38.7% | [9] 73.1%

Oc1c(I)cc(I)cc1CN(Cc1ccccn1)Cc1ccccn1
active: [4] 7% | [6] -33.5% | [7] 3.88% | [8] 7.25%
inactive: [1] 21.3% | [2] 25.5% | [3] 30% | [5] 28% | [9] 28.5%

O=C(O)c1cn(C2CC2)c2cc(N3CCN(C(=O)N4CCOCC4)CC3)c(F)cc2c1=O
inactive: [1] 103% | [2] 102% | [3] 98.1% | [4] 103% | [5] 91.9% | [6] 99.4% | [7] 97.3% | [8] 87.1% | [9] 104%

Cc1ccc2cnc(N)c(C#Cc3cc(C(=O)Nc4ccc(CN5CCN(C)CC5)c(C(F)(F)F)c4)cnc3C)c2c1
active: [1] -40.5% | [2] -62.7% | [3] -17.1% | [4] -80.7% | [5] -86.9% | [7] 7.26% | [8] -71% | [9] -84.9%
inactive: [6] 26.8%

O=C(c1ccc(Br)cc1)C(Br)C(c1ccc(Cl)cc1)C(c1ccccc1)[N+](=O)[O-] (centres undefined)
inactive: [1] 84.8% | [2] 87.3% | [3] 89.4% | [4] 96.9% | [6] 86.6% | [7] 71.8% | [8] 102% | [9] 97.7%

Clc1ccc2nn3c4ccccc4c(OCCN4CCOCC4)nc3c2c1
inactive: [1] 89.8% | [2] 95.5% | [3] 76.8% | [4] 84.5% | [5] 92.8% | [6] 83.7% | [7] 67.6% | [8] 84.2% | [9] 110%

CS(=O)/C(C#N)=C\C=C\c1cccc(Cl)c1 (centres undefined)
active: [1] -6.41% | [2] 8.51% | [7] 0.315% | [8] -53.2%
inactive: [3] 22.5% | [4] 17.3% | [5] 30.6% | [6] 32.3% | [9] 24.8%

CN1C(=O)/C(=C/c2ccc(C(=O)Nc3ncc(Cc4cccc(C(F)(F)F)c4)s3)cc2)SC1=S
active: [6] 7.19%
inactive: [1] 36.3% | [2] 55.4% | [3] 64.1% | [4] 67.8% | [5] 53.5% | [7] 11.3% | [8] 35% | [9] 46.4%

CCOc1ccc(NC(=O)Nc2ccc(OCC)cc2)cc1
inactive: [1] 106% | [2] 107% | [3] 106% | [4] 99.8% | [5] 100% | [6] 104% | [7] 105% | [8] 98.3% | [9] 101%

CC(C)n1c2ccc(Br)cc2c2c3c(c4c5ccccc5ccc4c21)C(=O)NC3=O
inactive: [1] 83.7% | [2] 70.3% | [3] 103% | [4] 98% | [5] 89.8% | [6] 90.7% | [7] 101% | [8] 106% | [9] 96.5%

O=c1cc(C(F)(F)F)c2cc(-c3cc4ccccc4c(=O)o3)c(O)cc2o1
inactive: [1] 90.3% | [2] 106% | [3] 76.1% | [4] 65.7% | [5] 68.5% | [6] 24.9% | [7] 21.9% | [8] 72.8% | [9] 69.6%

CNC(=O)c1cc(Oc2ccc3c(c2)sc2nc(-c4cc(C(F)(F)F)cc(C(F)(F)F)c4)cn23)ccn1
inactive: [1] 70.9% | [2] 38.7% | [3] 23.3% | [4] 38.6% | [5] 45.4% | [6] 33% | [7] 53.3% | [8] 50.1% | [9] 79.3%

CN(C)/C(N)=N/N=C(\c1ccccc1)c1ccccn1
inactive: [1] 90.5% | [2] 110% | [3] 101% | [4] 96.7% | [5] 81.5% | [6] 95.5% | [7] 105% | [8] 93% | [9] 113%

Cc1ccc(S(=O)(=O)OC[C@]23CCC(C)(C)C[C@H]2C2=CC[C@@H]4[C@@]5(C)CCCNC(C)(C)[C@@H]5CC[C@@]4(C)[C@]2(C)CC3)cc1
active: [1] -50.9% | [2] -59.3% | [4] -81.1% | [8] -87.7%
inactive: [3] 86.4% | [5] 53.9% | [6] 91.5% | [7] 89.7% | [9] 99.8%

Cc1cccc(N2C(=O)/C(=C/C(Cl)=C/c3ccc([N+](=O)[O-])cc3)SC2=S)c1C
active: [1] -20.3% | [2] -7.89% | [3] -19.1% | [4] 4.72% | [5] 8.37% | [6] -33.4% | [7] 0.485% | [8] -70.4%
inactive: [9] 24.2%

COc1ccc(-c2cn(Cc3cc4ccccc4s3)nn2)cc1OCCN1CCCCC1
inactive: [1] 59.4% | [2] 20.1% | [3] 83.8% | [4] 74.5% | [5] 68.4% | [6] 42.8% | [7] 83.8% | [8] 48.9% | [9] 75.8%

Cc1ccc(S(=O)(=O)c2nc(-c3ccccc3)oc2SCC(N)=O)cc1
inactive: [1] 95.3% | [2] 85.7% | [3] 90.4% | [4] 105% | [5] 85.6% | [6] 94.9% | [7] 105% | [8] 96% | [9] 108%

COc1c2c(cc3c1C(=O)N[C@@H]1[C@@H](O)[C@@H](O)[C@H](O)C[C@@H]31)OCCO2
inactive: [1] 102% | [2] 106% | [3] 99.3% | [4] 100% | [5] 97.7% | [6] 99.1% | [7] 96.7% | [8] 101% | [9] 106%

CSc1ccc(N2C(=N)C(=S)N(c3ccc(C)cc3)C2=O)cc1
inactive: [1] 85.9% | [2] 107% | [3] 89.9% | [4] 91% | [5] 74% | [6] 101% | [7] 92.8% | [8] 87.4% | [9] 106%

COC12C=C/C(=C(/C(=O)OCCSc3ccnn3C)C(=O)CCCCCCCCC3(OC)C=C/C(=C(/C(=O)OCCSc4ccnn4C)C(=O)CCCCCCCC1)O3)O2
inactive: [2] 11.9% | [3] 56.8% | [5] 15.8%
active: [1] -19.5% | [4] -3.32% | [6] -70% | [7] -56.3% | [8] -68.6% | [9] -9.65%

C=C(C)[C@@H]1CC[C@]2(C(=O)Nc3ccccn3)CC[C@]3(C)[C@H](CC[C@@H]4[C@@]5(C)CCCNC(C)(C)[C@@H]5CC[C@]43C)[C@@H]12
active: [2] 4.13% | [6] -96.5%
inactive: [1] 13.1% | [3] 33.4% | [4] 10.4% | [5] 17.3% | [7] 36.1% | [8] 10.9% | [9] 31.9%
